Where “and” joins values, the source holds several entries; their conditions need not be identical. Equal values may be shown once. Results filed as inconclusive are left out. The source holds several records for some structures; these can differ, active in one and inactive in another. Calls of active or inactive are those of the source. Unless noted, calls follow the shape of the dose curve; as a rule, active = well fitted curve in the direction sought with a large enough effect in the repeat runs; inconclusive = weak or mixed curves; inactive = no such curve, though single readings can be large; an effect the other way counts as inactive or inconclusive.
Columns and labels:
[1] = qHTS assay to identify small molecule antagonists of the glucocorticoid receptor (GR) signaling pathway - cell viability counter screen (AID 720693); also: nearly all actives have a fitted effect of over 55% in size
[2] = qHTS assay for identifying genotoxic compounds that show differential cytotoxicity against isogenic chicken DT40 cell lines with known DNA damage response pathways - Rev3 mutant cell line (AID 743014); also: nearly all actives have a fitted effect of over 55% in size; also: potency is read from the fitted curve at half-maximal effect
[3] = qHTS assay for identifying genotoxic compounds that show differential cytotoxicity against isogenic chicken DT40 cell lines with known DNA damage response pathways - Rad54/Ku70 mutant cell line (AID 743015); also: nearly all actives have a fitted effect of over 60% in size; also: potency is read from the fitted curve at half-maximal effect
[4] = target: Androgen receptor (Homo sapiens) (UniProt P10275); experiment: qHTS assay to identify small molecule antagonists of the androgen receptor (AR) signaling pathway (AID 743035; active = well fitted inhibition curve with a large enough effect in the signal ratio in the repeat runs, not every such curve was filed as active; the % refers to the signal ratio)
How it was run: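 R1881 agonist challenge of a HEK293 UAS-beta-lactamase AR reporter line in the presence of compound (16 h, 37C); signal taken as FRET fluorescence after 2 h with LiveBLAzer B/G substrate at room temperature.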

[5] = target: Androgen receptor (Homo sapiens) (UniProt P10275); experiment: qHTS assay to identify small molecule agonists of the androgen receptor (AR) signaling pathway (AID 743036; active = well fitted activation curve with a large enough effect in the signal ratio in the repeat runs, with a control signal flat, not every such curve was filed as active; the % refers to the signal ratio)
How it was run: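 Following a 4 h settling period, AR-UAS-bla HEK293 cells were dosed with compounds for 16 h at 37C. A 2 h room-temperature incubation with LiveBLAzer B/G FRET substrate preceded the fluorescence measurement.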

[6] = target: Androgen receptor (Homo sapiens) (UniProt P10275); experiment: qHTS assay to identify small molecule agonists of the androgen receptor (AR) signaling pathway using the MDA cell line (AID 743040; also: nearly all actives have a fitted effect of over 20% in size)
How it was run: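 Luciferase read-out, ONE-Glo, 30 min RT. Cells: MDA-kb2 AR-luc, MMTV promoter with AR and GR response elements. Compound exposure 16 h, 37C, 0% CO2, after 5 h pre-incubation. qHTS agonist mode.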

[7] = qHTS assay to identify small molecule antagonists of the androgen receptor (AR) signaling pathway using the MDA cell line - cell viability counter screen (AID 743041; also: nearly all actives have a fitted effect of over 45% in size)
How it was run: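 Cytotoxicity counter screen: MDA-kb2 AR-luc cells, compound + R1881, 16 h, 37C, 0% CO2; CellTiter-Fluor added at 15.5 h, fluorescence read after 30 min.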

[8] = target: Androgen receptor (Homo sapiens) (UniProt P10275); experiment: qHTS assay to identify small molecule antagonists of the androgen receptor (AR) signaling pathway using the MDA cell line (AID 743042; also: nearly all actives have a fitted effect of over 55% in size)
How it was run: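 MDA-kb2 breast carcinoma cells carrying MMTV-luciferase (AR/GR responsive) were co-treated with compounds and the agonist R1881 for 16 h at 37C. Inhibition read as ONE-Glo luminescence; CellTiter-Fluor fluorescence measured in parallel for cytotoxicity.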

[9] = qHTS assay to identify small molecule antagonists of the thyroid receptor (TR) signaling pathway - cell viability counter screen (AID 743064); also: nearly all actives have a fitted effect of over 50% in size; also: potency is read from the fitted curve at half-maximal effect
How it was run: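 CellTiter-Fluor readout, 30 min at 37 °C/5% CO2, following 23.5 h incubation of GH3.TRE-Luc cells with test compound and 1 nM T3 (final).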

[10] = system: thyroid hormone receptor (rat, GH3 cells); experiment: qHTS assay to identify small molecule agonists of the thyroid receptor (TR) signaling pathway (AID 743066; calls by dose curve)
[11] = target: Estrogen receptor (Homo sapiens) (UniProt P03372); experiment: qHTS assay to identify small molecule antagonists of the estrogen receptor alpha (ER-alpha) signaling pathway (AID 743069; active = well fitted curve in the direction sought with a large enough effect in the signal ratio in the repeat runs, not every such curve was filed as active; the % refers to the signal ratio)
How it was run: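 Beta-lactamase FRET fluorescence is read after 2 hr at room temperature with LiveBLAzer B/G substrate. Before that, ER-alpha-bla HEK293 cells sit 4 hr after plating, then receive compound plus 17beta-estradiol and incubate 18 hr at 37C.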

[12] = qHTS assay to identify small molecule antagonists of the estrogen receptor alpha (ER-alpha) signaling pathway - cell viability counter screen (AID 743074; calls by dose curve;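 also: HEK293 cells carrying ER-alpha-UAS-bla reporter stimulated with 17beta-estradiol; nearly all actives have a fitted effect of over 45% in size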)
[13] = target: Estrogen receptor (Homo sapiens) (UniProt P03372); experiment: qHTS assay to identify small molecule agonists of the estrogen receptor alpha (ER-alpha) signaling pathway (AID 743075; calls by dose curve;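 also: HEK293 GripTite cells with ER-alpha and UAS-driven beta-lactamase reporter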)
[14] = target: Estrogen receptor (Homo sapiens) (UniProt P03372); experiment: qHTS assay to identify small molecule agonists of the estrogen receptor alpha (ER-alpha) signaling pathway using the BG1 cell line (AID 743079); also: nearly all actives have a fitted effect of over 20% in size; also: potency is read from the fitted curve at half-maximal effect
[15] = qHTS assay to identify small molecule antagonists of the estrogen receptor alpha (ER-alpha) signaling pathway using the BG1 cell line - cell viability counter screen (AID 743081);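 also: compound given together with 17beta-estradiol as the ER stimulus; series mostly up to about 70 µM; nearly all actives have a fitted effect of over 45% in size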
Aromatase (Homo sapiens) = Aromatase (Homo sapiens) (UniProt P11511); experiment: qHTS assay to identify aromatase inhibitors (AID 743083); also: series mostly up to about 70 µM; nearly all actives have a fitted effect of over 55% in size
[16] = qHTS assay to identify small molecule antagonists of the thyroid receptor (TR) signaling pathway (AID 743065); also: nearly all actives have a fitted effect of over 55% in size; also: potency is read from the fitted curve at half-maximal effect
How it was run: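 GH3.TRE-Luc rat pituitary cells (two TREs driving luciferase) were dosed with compound, then stimulated with 1 nM T3 (final) for 23.5 h at 37 C. ONE-Glo luminescence was the read-out, with CellTiter-Fluor fluorescence as the cytotoxicity counter-screen.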

[17] = qHTS assay for identifying genotoxic compounds that show differential cytotoxicity against isogenic chicken DT40 cell lines with known DNA damage response pathways - wild type cell line (AID 743012); also: nearly all actives have a fitted effect of over 60% in size; also: potency is read from the fitted curve at half-maximal effect
How it was run: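 Endpoint: CellTiter-Glo luminescence, 30 min RT. Cells: wild type DT40, 300/well. Exposure: compounds in DMSO, 40 h, 37 C/5% CO2, after ~0.5 h pre-incubation.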

[18] = qHTS assay to identify small molecule antagonists of the estrogen receptor alpha (ER-alpha) signaling pathway using the BG1 cell line (AID 743080; calls by dose curve;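 also: BG1 cells stimulated with 17beta-estradiol alongside compound; series mostly up to about 70 µM; nearly all actives have a fitted effect of over 25% in size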)
How it was run: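 Luminescence from a 4×ERE-luciferase reporter in BG1-Luc-4E2 cells served as read-out. Cells, pre-cultured 5 days in stripped-serum phenol-red-free medium, were exposed to compound with 17beta-estradiol co-stimulation for 21.5 h at 37 C.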

[19] = qHTS assay to identify small molecule antagonists of the androgen receptor (AR) signaling pathway - cell viability counter screen (AID 743033; also: nearly all actives have a fitted effect of over 45% in size)

Measured: Potency

Chain of Aromatase (Homo sapiens) (P11511 whole entry, looked up): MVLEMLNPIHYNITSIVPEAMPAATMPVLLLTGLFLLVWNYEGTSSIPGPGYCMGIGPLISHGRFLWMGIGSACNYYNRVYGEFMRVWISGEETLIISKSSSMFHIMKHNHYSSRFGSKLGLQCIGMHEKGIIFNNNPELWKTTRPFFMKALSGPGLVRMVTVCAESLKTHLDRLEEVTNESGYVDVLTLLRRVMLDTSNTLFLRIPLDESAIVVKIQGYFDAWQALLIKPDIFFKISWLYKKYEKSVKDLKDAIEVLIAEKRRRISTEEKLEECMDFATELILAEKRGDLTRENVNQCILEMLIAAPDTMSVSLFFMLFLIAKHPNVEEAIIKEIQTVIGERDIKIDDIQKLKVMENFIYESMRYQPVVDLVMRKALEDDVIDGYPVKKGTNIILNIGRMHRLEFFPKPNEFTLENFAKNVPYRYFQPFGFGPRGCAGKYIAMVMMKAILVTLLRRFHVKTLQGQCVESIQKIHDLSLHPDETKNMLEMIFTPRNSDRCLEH
Chain of Androgen receptor (Homo sapiens) (P10275 whole entry, looked up): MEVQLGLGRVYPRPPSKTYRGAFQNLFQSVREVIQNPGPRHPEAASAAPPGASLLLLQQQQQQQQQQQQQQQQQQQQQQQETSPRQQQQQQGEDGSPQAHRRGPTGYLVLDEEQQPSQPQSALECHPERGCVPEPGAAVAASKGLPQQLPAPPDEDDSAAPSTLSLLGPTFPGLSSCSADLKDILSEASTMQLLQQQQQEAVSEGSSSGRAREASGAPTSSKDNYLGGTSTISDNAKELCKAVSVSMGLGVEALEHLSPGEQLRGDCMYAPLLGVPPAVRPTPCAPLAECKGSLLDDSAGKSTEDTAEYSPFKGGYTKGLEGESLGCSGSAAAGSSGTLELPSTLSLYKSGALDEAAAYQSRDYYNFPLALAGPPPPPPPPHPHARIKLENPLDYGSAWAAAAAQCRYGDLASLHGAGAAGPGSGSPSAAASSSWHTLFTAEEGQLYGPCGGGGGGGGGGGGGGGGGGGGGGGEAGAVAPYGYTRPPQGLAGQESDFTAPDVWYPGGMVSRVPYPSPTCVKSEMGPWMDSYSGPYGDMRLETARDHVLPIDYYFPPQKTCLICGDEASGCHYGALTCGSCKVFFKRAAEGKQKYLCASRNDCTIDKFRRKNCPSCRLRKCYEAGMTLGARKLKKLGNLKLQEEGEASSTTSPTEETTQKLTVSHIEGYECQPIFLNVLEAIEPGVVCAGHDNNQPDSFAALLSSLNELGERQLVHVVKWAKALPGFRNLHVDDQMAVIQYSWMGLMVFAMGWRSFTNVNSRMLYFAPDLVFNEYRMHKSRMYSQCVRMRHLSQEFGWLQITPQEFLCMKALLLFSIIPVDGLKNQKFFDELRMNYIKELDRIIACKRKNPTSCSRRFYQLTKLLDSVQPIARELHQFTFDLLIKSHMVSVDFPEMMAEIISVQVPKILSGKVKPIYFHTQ
Chain of Estrogen receptor (Homo sapiens) (P03372 whole entry, looked up): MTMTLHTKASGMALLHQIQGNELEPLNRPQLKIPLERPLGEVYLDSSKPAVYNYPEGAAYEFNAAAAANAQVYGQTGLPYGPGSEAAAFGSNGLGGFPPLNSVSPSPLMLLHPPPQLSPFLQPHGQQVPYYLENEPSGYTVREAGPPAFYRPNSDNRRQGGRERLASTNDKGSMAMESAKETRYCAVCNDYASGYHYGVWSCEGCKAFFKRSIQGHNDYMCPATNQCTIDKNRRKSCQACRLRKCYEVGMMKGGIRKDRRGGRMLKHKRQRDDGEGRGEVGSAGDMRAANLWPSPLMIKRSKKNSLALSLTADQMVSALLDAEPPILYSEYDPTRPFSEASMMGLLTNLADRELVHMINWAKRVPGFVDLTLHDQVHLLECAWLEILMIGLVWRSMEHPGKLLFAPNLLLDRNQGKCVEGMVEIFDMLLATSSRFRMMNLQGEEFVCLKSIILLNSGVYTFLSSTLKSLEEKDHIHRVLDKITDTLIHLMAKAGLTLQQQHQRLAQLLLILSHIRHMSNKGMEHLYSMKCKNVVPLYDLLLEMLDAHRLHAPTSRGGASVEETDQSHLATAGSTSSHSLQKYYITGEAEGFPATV

c1ccc2c(c1)ccc1ccccc12
active: [2] 68.6 µM | [3] 30.6 µM
not listed: [16] | [17] | [18] | [19]
inactive: all other assays above

CCCCCCCCCCCCOCCO
not listed: [2] | [4] | [11] | [13] | [14] | [17] | [18] | [19]
inactive: all other assays above

Cc1cccc(O)c1
not listed: [4] | [5] | [6] | [8] | [12] | [19]
inactive: all other assays above

O=C(O)CC(C(=O)O)C(CC(=O)O)C(=O)O (configuration not stated)
not listed: [4] | [5] | [6] | [8] | [18] | [19]
inactive: all other assays above

Cc1cnc(C(=O)NCCc2ccc(S(=O)(=O)NC(=O)NC3CCCCC3)cc2)cn1
not listed: [2] | [3] | [4] | [5] | [6] | [8] | Aromatase (Homo sapiens) | [17]
inactive: all other assays above

CSCCC=O
inactive: [1] | [17] | [3] | [19] | [7] | [9] | [12] | [15] | Aromatase (Homo sapiens)

C=C(C)C(=O)Nc1ccc(Cl)c(Cl)c1
active: [16] 49.1 µM and 54.3 µM
not listed: [4] | [5] | [6] | [8] | [18] | [19]
inactive: all other assays above

C=C(C)C(=O)O[C@H]1C[C@@H]2CC[C@@]1(C)C2(C)C
not listed: [4] | [5] | [6] | [8] | [18] | [19]
inactive: all other assays above

CC(C)(N)CO
not listed: [4] | [5] | [6] | [8] | [18] | [19]
inactive: all other assays above

CCN(CC)c1ccc(C(=O)c2ccccc2C(=O)O)c(O)c1
active: [14] 17.3 µM and 43.3 µM
not listed: [4] | [5] | [6] | [8] | [17] | [18]
inactive: all other assays above

OCCOCCN1CCN(C2=Nc3ccccc3Sc3ccccc32)CC1
active: [17] 29.8 µM and 8.41 µM | [2] 26.6 µM and 9.44 µM | [3] 26.6 µM
inactive: [1] | [7] | [10] | [12] | [15]

CC(=O)Nc1ccccc1
not listed: [4] | [5] | [6] | [8] | [18] | [19]
inactive: all other assays above

C#C[C@]1(O)CC[C@H]2[C@@H]3CCC4=CC(=O)CC[C@@H]4[C@H]3CC[C@@]21C
inactive and 30.6 µM (active): [17]
inactive: [7] | [12] | [15] | Aromatase (Homo sapiens)
inactive and 27.3 µM (active): [2]
active: [3] 27.3 µM

COc1ccc2cc([C@H](C)C(=O)O)ccc2c1
inactive: [1] | [19] | [7] | [9] | [16] | [10] | [12] | [15]

CCCCOC(=O)COc1ccc(Cl)cc1Cl
inactive: [1] | [17] | [2] | [3] | [7] | [9] | [16] | [10] | [12] | [15] | Aromatase (Homo sapiens)

COc1ccc(Nc2ccccc2)c(C)c1
not listed: [4] | [5] | [6] | [8] | [18] | [19]
inactive: all other assays above

CN(C)CCC(c1ccc(Cl)cc1)c1ccccn1 (configuration not stated)
active: [9] 24.4 µM and 30.6 µM | [16] 48.7 µM and 48.6 µM
inactive: [1] | [17] | [2] | [3] | [7] | [10] | [12] | [15]

CC(O)COCC(C)O (configuration not stated)
not listed: [4] | [5] | [6] | [8] | [12] | [18] | [19]
inactive: all other assays above

OCc1cccnc1
not listed: [4] | [5] | [6] | [8] | [16] | [18] | [19]
inactive: all other assays above

O=C(OCCOCCOC(=O)c1ccccc1)c1ccccc1
not listed: [2] | [4] | [5] | [6] | [8] | [18]
inactive: all other assays above

O=C(O)CCCCCCCCCCC(=O)O
inactive and 61.1 µM (active): [14]
not listed: [4] | [5] | [6] | [8] | [18] | [19]
inactive: all other assays above

O=c1[nH]c(=O)n([C@H]2C[C@H](O)[C@@H](CO)O2)cc1Br
active: [3] 11.9 µM and 24.7 µM
not listed: [2] | [4] | [5] | [6] | [8] | [14] | [18]
inactive: all other assays above

Source: PubChem BioAssay (Tox21)
